Values joined by “and” are separate entries in the source; they are usually repeats but may differ in a detail not shown here. Equal entries are not always repeated. The whole screen tested about 5,500 compounds, of which about 2,000 (36%) were called active. About 18% were inconclusive and are not listed. No stated cut-off is given here; in the data, active means normalized growth mostly below about 0.91 (no sharp cut-off); inconclusive means no clear call, values can overlap the other calls; inactive means mostly above about 0.92. The list shows a part of the results.
Assay: chemical genetic growth profiling, strain panel (AID 1159580);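 further: tested at 20 µM; growth read once vehicle control cultures reached saturation at 30 °C; 1 = growth at the plate median or of vehicle wells; lower values mean less growth of the strain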
Settings: S. cerevisiae deletion strains, growth OD

Measured: normalized growth

Cc1nc2ccccn2c(=O)c1CCN1CCC(C(=O)c2ccc(F)cc2)CC1
inactive: locus YAL013W, strain DEP1, active compounds read low 1.02 and 1.01 | locus YAL021C, strain ccr4, active compounds read low 1 | locus YAL026C, strain drs2, active compounds read low 1 | locus YAL030W, strain snc1, active compounds read low 0.999 | locus YAL040C, strain CLN3, active compounds read low 0.993 | locus YBL061C, strain skt5, active compounds read low 0.983 | locus YBR009C, strain hhf1, active compounds read low 0.987 | locus YBR021W, strain FUR4, active compounds read low 0.981 | locus YBR023C, strain chs3, active compounds read low 0.986 | locus YBR171W, strain sec66, active compounds read low 0.981 | locus YBR229C, strain ROT2, active compounds read low 1.02 | locus YBR231C, strain swc5, active compounds read low 0.984 | locus YBR279W, strain paf1, active compounds read low 0.977 | locus YCL011C, strain gbp2, active compounds read low 0.997 | locus YCL016C, strain dcc1, active compounds read low 0.989 | locus YCL029C, strain bik1, active compounds read low 0.999 | locus YCL061C, strain MRC1 (second series), active compounds read low 1.01 | locus YCL061C, strain MRC1, active compounds read low 1.02 | locus YCL069W, strain vba3, active compounds read low 1 | locus YCR088W, strain abp1, active compounds read low 0.982 | locus YDL005C, strain med2, active compounds read low 0.973 | locus YDL035C, strain GPR1, active compounds read low 1.02 | locus YDL040C, strain nat1, active compounds read low 1 | locus YDL074C, strain BRE1, active compounds read low 1.07 | locus YDL101C, strain DUN1, active compounds read low 1.04 | locus YDL134C, strain PPH21, active compounds read low 1.02 | locus YDL185W, strain tfp1, active compounds read low 0.992 | locus YDL192W, strain arf1, active compounds read low 0.997 | locus YDR001C, strain nth1, active compounds read low 0.986 | locus YDR069C, strain doa4, active compounds read low 0.972 | locus YDR101C, strain arx1, active compounds read low 0.979 | locus YDR137W, strain rgp1, active compounds read low 0.976 | locus YDR150W, strain NUM1, active compounds read low 1.03 and 1 | locus YDR159W, strain sac3, active compounds read low 0.977 | locus YDR162C, strain NBP2, active compounds read low 1.05 | locus YDR195W, strain ref2 0.996 | locus YDR297W, strain sur2, active compounds read low 0.98 | locus YDR318W, strain mcm21, active compounds read low 0.983 | locus YDR334W, strain swr1, active compounds read low 0.982 | locus YDR335W, strain msn5, active compounds read low 0.984 | locus YDR363W, strain ESC2, active compounds read low 1.01 | locus YDR388W, active compounds read low 0.995 | locus YDR392W, strain spt3, active compounds read low 0.988 | locus YDR502C, strain sam2, active compounds read low 1.01 | locus YEL003W, strain gim4, active compounds read low 0.997 | locus YEL037C, strain rad23, active compounds read low 0.984 | locus YEL061C, strain CIN8 (second series), active compounds read low 0.994 | locus YEL061C, strain CIN8, active compounds read low 1.01 | locus YER002W, strain NOP16, active compounds read low 0.983 | locus YER015W, strain faa2, active compounds read low 0.997 | locus YER016W, strain bim1, active compounds read low 0.985 | locus YER110C, active compounds read low 0.991 | locus YER111C, strain swi4, active compounds read low 0.973 | locus YER155C, strain BEM2 (second series), active compounds read low 1 | locus YER155C, strain BEM2, active compounds read low 1.02 | locus YER167W, strain BCK2, active compounds read low 1.01 | locus YFR010W, strain ubp6, active compounds read low 0.989 | locus YGL078C, strain dbp3, active compounds read low 0.999 | locus YGL086W, strain mad1, active compounds read low 0.996 | locus YGL167C, strain pmr1, active compounds read low 0.983 | locus YGL173C, strain kem1, active compounds read low 0.992 | locus YGL227W, strain vid30, active compounds read low 1 | locus YGL240W, strain doc1, active compounds read low 1.01 | locus YGL248W, strain PDE1, active compounds read low 1.02 | locus YGL253W, strain hxk2, active compounds read low 0.996 | locus YGR078C, strain PAC10, active compounds read low 1.04 and 1.02 | locus YGR135W, strain pre9, active compounds read low 1 | locus YGR229C, strain SMI1, active compounds read low 1.04 | locus YGR252W, strain gcn5, active compounds read low 0.945 | locus YHR013C, strain ard1, active compounds read low 0.97 | locus YHR027C, strain rpn1, active compounds read low 0.985 | locus YHR030C, strain SLT2, active compounds read low 1.02 | locus YHR079C, strain IRE1 (second series), active compounds read low 0.985 | locus YHR079C, strain IRE1, active compounds read low 1.05 | locus YHR094C, strain hxt1, active compounds read low 0.998 | locus YHR129C, strain ARP1, active compounds read low 1.02 | locus YHR142W, strain chs7, active compounds read low 0.968 | locus YHR200W, strain rpn10, active compounds read low 0.998 | locus YIL066C, strain RNR3, active compounds read low 1.03 | locus YIL073C, strain SPO22, active compounds read low 0.973 | locus YIL125W, strain kgd1, active compounds read low 1 | locus YIR030C, strain dcg1, active compounds read low 1 | locus YJL092W, strain hpr5, active compounds read low 0.987 | locus YJL095W, strain BCK1 (second series), active compounds read low 0.986 | locus YJL095W, strain BCK1, active compounds read low 1.04 and 1.01 | locus YJL115W, strain asf1, active compounds read low 0.991 | locus YJL129C, strain trk1, active compounds read low 0.987 | locus YJL134W, strain LCB3, active compounds read low 1.02 | locus YJL154C, strain vps35, active compounds read low 0.987 | locus YJL164C, strain tpk1, active compounds read low 0.993 | locus YJL166W, strain qcr8, active compounds read low 0.996 | locus YJL168C, strain set2, active compounds read low 0.99 | locus YJL187C, strain SWE1 (second series), active compounds read low 1.03 | locus YJR043C, strain POL32, active compounds read low 1 | locus YJR066W, strain TOR1, active compounds read low 0.993

Reference: PubChem BioAssay AID1159580 (chemical genetic matrix, 2015)
